# Compounds with a hit are over-represented: about 4% of the library has one in this group of screens.
# Mdm2 MdmX PPI = inhibitors of human Mdm2-MdmX association, primary screen, cell-based, luminescence, split luciferase, SaOS-2, uHTS; Protein Mdm4 (Homo sapiens) + E3 ubiquitin-protein ligase Mdm2 (Homo sapiens), …; SaOS-2 split-luciferase Mdm2/MdmX complementation; inhibition, % at 8 µM; hit rate 3% among 330,000;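 active = inhibition of at least 50% at 8 µM in the primary screen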
# Target sequence (O15151 whole entry, looked up): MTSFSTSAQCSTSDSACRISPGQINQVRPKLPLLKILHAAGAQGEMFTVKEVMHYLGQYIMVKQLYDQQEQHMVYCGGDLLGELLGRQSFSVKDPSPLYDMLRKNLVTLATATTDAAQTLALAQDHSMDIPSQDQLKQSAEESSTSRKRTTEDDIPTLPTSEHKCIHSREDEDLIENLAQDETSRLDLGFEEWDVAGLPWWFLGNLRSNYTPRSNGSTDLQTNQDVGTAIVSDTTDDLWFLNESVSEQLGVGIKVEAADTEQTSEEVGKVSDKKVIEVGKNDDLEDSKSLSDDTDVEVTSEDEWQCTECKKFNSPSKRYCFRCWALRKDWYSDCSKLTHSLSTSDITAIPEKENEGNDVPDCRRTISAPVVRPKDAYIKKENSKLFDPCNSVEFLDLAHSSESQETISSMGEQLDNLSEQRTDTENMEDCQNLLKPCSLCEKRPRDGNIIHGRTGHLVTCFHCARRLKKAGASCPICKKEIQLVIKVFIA
# Target sequence (Q00987 whole entry, looked up): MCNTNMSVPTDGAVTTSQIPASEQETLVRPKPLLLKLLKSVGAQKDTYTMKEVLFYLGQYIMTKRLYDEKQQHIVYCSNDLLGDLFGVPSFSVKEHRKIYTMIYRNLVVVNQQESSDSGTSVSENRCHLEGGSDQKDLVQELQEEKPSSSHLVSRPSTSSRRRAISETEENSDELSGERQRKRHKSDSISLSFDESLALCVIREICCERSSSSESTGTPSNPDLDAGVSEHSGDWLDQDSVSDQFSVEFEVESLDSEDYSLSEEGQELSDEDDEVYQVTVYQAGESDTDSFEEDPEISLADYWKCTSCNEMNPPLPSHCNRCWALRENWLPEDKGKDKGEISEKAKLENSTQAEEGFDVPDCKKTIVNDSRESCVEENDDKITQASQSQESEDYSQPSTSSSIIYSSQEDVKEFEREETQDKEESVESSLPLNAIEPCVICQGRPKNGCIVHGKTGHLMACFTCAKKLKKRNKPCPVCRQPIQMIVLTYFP
# Beta cell apopt = inhibitors of cytokine-induced beta cell apoptosis, primary screen, luminescence; INS-1E cytokine-induced death, ATP luminescence, 48 h; percent of positive-control rescue, neutral wells zero; protection from apoptosis, % (concentration not given with the values); hit rate 0.8% among 300,000; AID 435005, 2010;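 active = Every replicate reaches about 75%, or at least half do and their mean reaches it too, limit read from the data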;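 also: higher means more ATP so stronger rescue from cytokine killing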
# Gli-Sufu antag = Gli-Sufu pathway antagonists, primary screen, luciferase luminescence, Sufu-KO-LIGHT cells, uHTS; Sufu-KO-LIGHT fibroblasts, Gli luciferase reporter luminescence; inhibition, % at 5 µM; hit rate 0.74% among 340,000; AID 588413, 2011;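 active = inhibition above about 55%, limit read from the data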
# 697 NFkB inh = inhibitors of PMA/ionomycin-induced NF-kB reporter, 697 cells, primary screen, B-cell NF-kB inhibitor project, cell-based, luminescence, uHTS. 697 B-cell NF-kB luciferase reporter, 16 h. inhibition, % at 4 µM. hit rate 0.33% among 330,000. AID 435022, 2010; in the data active = inhibition above about 35%
# Jurkat NFkB inh = inhibitors of induced NF-kB luciferase reporter, primary screen, TCR NF-kB activation inhibitor project, cell-based, luminescence, uHTS | hit rate 0.53% among 330,000 | Jurkat, PMA/ionomycin-induced NF-kB luciferase reporter | inhibition, % at 4 µM; in the data active = inhibition above about 50%
# Mdm2 MdmX conf = Mdm2-MdmX complex disruptors, retested hits, confirmation, luminescence, single concentration; shares compounds with Mdm2 MdmX PPI; Mdm2-MdmX binding, luminescent assay; inhibition, % at 8 µM; hit rate 55% among 10,000; in the data active = inhibition above about 40%
# Full FLuc ctr = full-length luciferase signal inhibition, confirmation, counter-screen for Mdm2/MdmX interaction inhibitor project, cell-based, single concentration, SaOS-2; shares compounds with Mdm2 MdmX PPI; SaOS-2 full-length luciferase counterscreen, luminescence; inhibition, % at 8 µM; hit rate 77% among 6,200; AID 504607, 2011;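 active = mean inhibition at 8 µM reaching about 37%, which flags the compound as non-specific, limit read from the data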;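 also: p53-null SaOS-2 cells with luciferase driven by a doxycycline-inducible promoter; compound on cells about two nights before reading with doxycycline added after day one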
# Hits are given with their value; i = inactive; nt = no result shown.
SMILES,Mdm2 MdmX PPI,Beta cell apopt,Gli-Sufu antag,697 NFkB inh,Jurkat NFkB inh,Mdm2 MdmX conf,others
CN1CCCc2cc(C=O)ccc21,i,i,i,i,i,nt,
Cc1ccc(NC(=O)N2CCCN(C(=O)OC(C)(C)C)CC2)cc1Cl,i,i,i,i,i,nt,
OCC[C@@H]1C[C@@H](O)[C@H](O)[C@]2(Cc3ccccc3CO2)O1,i,i,i,i,i,nt,
COc1ccc2nc(N3C(=O)/C(=C/c4ccccc4)NC3=S)sc2c1,54,i,i,i,i,i,
CC1=C/C(=N\NC(=S)NCc2ccccc2)CC1,i,i,i,i,i,nt,
O=[N+]([O-])c1ccc(S(=O)(=O)Nc2nc3ccccc3nc2Nc2ccccc2)cc1,i,i,i,i,i,nt,
CC(=O)c1sc(NC(=O)c2ccc(COc3ccccc3Cl)o2)nc1C,i,i,i,i,i,nt,
COc1ccc2c(c1)c(CC(=O)OCC(=O)O)c(C)n2C(=O)c1ccc(Cl)cc1,i,nt,i,i,i,nt,
CCOC(=O)CCN,i,i,i,i,i,nt,
O=C(NCCc1cccc(Cl)c1)c1ccc2c(c1)OCO2,i,i,i,i,i,nt,
CC(C(=O)N1CCc2ccccc21)N1CCc2ccccc2C1 (centres undefined),i,i,i,i,i,nt,
Cc1ccc(-c2nn(-c3ccccc3)cc2/C=C/C(=O)Nc2nccs2)cc1,72.3,i,i,i,i,42.8,Full FLuc ctr=37.4
CN(C(=O)c1ccccc1C(=O)OCC(=O)c1ccc(F)c(F)c1)C1CCCCC1,i,nt,i,i,i,nt,
COc1ccc(C2=NN(C(=O)COC(=O)c3ccc(S(C)(=O)=O)c([N+](=O)[O-])c3)C(c3ccco3)C2)cc1 (centres undefined),98,i,i,i,i,91,Full FLuc ctr=52
CC(C)(C)C1c2[nH]c3ccccc3c2CCN1CCCn1cccn1 (centres undefined),i,i,i,i,i,nt,
Cc1cc(N2CCN(c3ccc([N+](=O)[O-])c4cccnc34)CC2)c2ccccc2n1,94,i,i,i,i,80,Full FLuc ctr=55
CCn1c(=O)cc(OCC(=O)Nc2ccccc2N2CCN(C)CC2)c2ccccc21,50,i,i,i,i,i,
Cn1c(CNC(=O)C(Cc2ccccc2)NC(=O)c2cccc(F)c2)cc(=O)n(C)c1=O (centres undefined),i,i,i,i,i,nt,
O=c1[nH]c2ccc(Cl)cc2c(-c2ccccc2)c1SC(=S)N1CCCCC1,61,i,i,i,i,44,Full FLuc ctr=57
CCOc1ccc2c(C)nc(NC3=NC(C)(C)C=C(C)N3)nc2c1,50,i,i,i,i,i,
N#C/C(=N\Nc1cccc([N+](=O)[O-])c1)C(=O)c1ccc(Br)cc1,97,104,i,i,i,89,Full FLuc ctr=i
CN1CN=C(NS(=O)(=O)c2ccc([N+](=O)[O-])cc2)NC1,i,i,i,i,i,nt,
CCN(CC)CCNC(=O)c1ccc(NC(=O)c2cccc(S(=O)(=O)N3CCc4ccccc43)c2)cc1,76,nt,i,i,i,44,Full FLuc ctr=67
CC1(C)CC2(CC(c3ccccc3F)c3ccc(O)c(O)c3O2)NC(=S)N1 (centres undefined),i,i,i,i,i,nt,
Cc1ccc(C2c3[nH]c4ccccc4c3C[C@H]3C(=O)N(c4ccccc4C(=O)N4CCC[C@H]4C(=O)O)C(=O)N23)cc1 (some centres undefined),i,i,i,i,i,nt,
SMILES,Mdm2 MdmX PPI,Beta cell apopt,Gli-Sufu antag,697 NFkB inh,Jurkat NFkB inh,Mdm2 MdmX conf,others
COc1ccc(-c2csc(NC(=O)CCn3cnc4ccccc4c3=O)n2)cc1OC,58,i,i,i,i,i,
C[C@H](NC(=O)c1nc[nH]c1C(=O)N1CCN(C(=O)OC(C)(C)C)CC1)C(=O)OC(C)(C)C,i,i,i,i,i,nt,
N#Cc1ccc(Oc2ccc(C#N)c(C#N)c2)cc1C#N,nt,nt,i,nt,nt,nt,
O=C(CCl)N(c1ccccc1)c1ccccc1,nt,nt,i,nt,nt,nt,
O=C(CSc1nnc(-c2ccccn2)n1Cc1ccccc1)N1CCOCC1,i,i,i,i,i,nt,
Cc1cccnc1NC(=S)NC(=O)c1oc2ccccc2c1C,i,i,i,i,i,nt,
c1ccc2c(c1)ncn2-c1ccc(-c2ccnc(-c3ccncc3)n2)cc1,52.9,i,i,i,i,i,
Cc1[nH]c(N=Nc2ccccc2)nc1N=Nc1ccccc1,77,100,i,i,i,84,Full FLuc ctr=i
O=C(NCCc1nc(-c2ccccc2Cl)no1)C1CCCCC1,i,i,i,i,i,nt,
COc1ccc(-c2oc3c(OC)c(OC)c(OC)c(O)c3c(=O)c2OC)cc1OC,79,i,i,i,i,87,Full FLuc ctr=47
COc1ccc(/C=C/C(=O)N(C)Cc2cccs2)cc1S(=O)(=O)N1CCOCC1,i,i,i,i,i,nt,
Cc1cc(NC(=O)CSc2nnc3c(C)cc4cc(C)c(C)cc4n23)no1,78,i,i,i,i,i,
Cn1c(=O)oc2cc(S(=O)(=O)N3CCC(C(=O)NCc4ccccc4Cl)CC3)ccc21,51.0,i,i,i,i,i,
CC(Nc1nc(N2CCCCC2)nc2ccccc12)c1ccccc1 (centres undefined),54,i,i,i,i,47,Full FLuc ctr=73
COc1ccc(OC)c(C2CC(c3ccccc3)=NN2C(=S)Nc2ccccc2)c1 (centres undefined),72.2,i,i,i,i,57.5,Full FLuc ctr=62.9
CCn1c(=O)c(C(=O)NCCCc2ccccc2)c(O)c2ccccc21,i,i,i,i,i,nt,
CCN1CCN(c2cc(C)c3cc(NC(=O)c4ccc(C)c(C)c4)ccc3n2)CC1,67,i,i,i,i,i,
CCOC(=O)Cc1nnc2c(Nc3ccc(Cl)cc3)nc3nonc3n12,92,i,i,i,i,40,Full FLuc ctr=44
COc1ccc(/C=C/C(=O)Nc2ccccc2C(=O)O)cc1,i,i,nt,i,i,nt,
COc1cccc(S(=O)(=O)Nc2ccc(C(=O)Nc3ccncc3)cc2)c1,i,i,i,i,i,nt,
Cc1nc(N)c(C#N)c(-c2cccnc2)c1C,51,i,i,i,i,i,
O=C(CSc1ccccc1)Nc1nccs1,i,i,i,i,i,nt,
CCOC(=O)c1ccccc1NC(=O)CN(c1ccccc1C)S(C)(=O)=O,i,i,i,i,i,nt,

# Screening data as filed in PubChem.
